Experimental findings from PubChem BioAssay are described below.

The nature of this assay: MELAS cybrid and Rieske KO viability enhancers – cell-based, MELAS cybrids, Rieske KO mouse fibroblasts, CellTiter-Glo, primary screen (AID 1508586).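 Further: test concentration not given here; z relative to plate mean and SD of compound and empty wells.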 Conditions: Rieske KO mouse fibroblast survival, low glucose, CellTiter-Glo 72 h. On the technique in general: In ATP-based viability assays light output follows the ATP content of the culture.
For `NC(=O)Cc1ccccc1Oc1nccc(-c2c(-c3ccc(F)cc3)ncn2C2CCNCC2)n1`, the z-score is -0.373. Then `C[C@H]1NC(=O)NC1=O`, with -0.336; and `COCC(=O)Nc1c(C(=O)OC)n(CCC(C)C)c2ncc(NC(C)CCn3cccn3)cc12` (configuration not stated), with 4.41; and `NC(=O)c1cccc(Nc2nccc(Nc3cccc4[nH]ncc34)n2)c1`, with -0.0979. For the compound `CCS(=O)(=O)c1ccc(OC)c(Nc2ncc(-c3cccc(C(C)=O)c3)o2)c1`, the z-score is -0.327. Consider `CS(=O)(=O)CCNCc1ccoc1-c1ccc2ncnc(Nc3ccc(OCc4ccccc4)cc3)c2c1`, for which the z-score is -0.404.

`COc1cccc(-n2ncc3c(N/N=C/c4ccc(S(C)(=O)=O)cc4)ncnc32)c1`: the z-score is -0.0857. In the case of `COc1cccc(Nc2nccc(-c3cnn4ncccc34)n2)c1`, the z-score stood at 1.18. In the case of `CN(Cc1cscn1)C(=O)c1nn(CC2CC2)c2c1CN(C(=O)Cn1cnc3ccccc31)CC2` it was -0.0924; in that of `COC(=O)Nc1nc2ccc(Sc3ccc(NC(=O)Nc4cc(C(F)(F)F)ccc4F)cc3)cc2[nH]1`, -0.32. For the compound `CCOC(=O)c1nn(Cc2ccc(OC)cc2)c2c1CN(C(=O)CSc1ncccn1)CC2`, the z-score was -0.456. Then `O=C(NCc1cccc(F)c1)N[C@H]1C[C@H]2C(=O)N[C@@H](COCc3ccccc3)C(=O)N2C1`, with -0.345; and `NC(=O)c1sc(-n2cnc3ccccc32)cc1OCc1ccccc1Br`, with -0.437. As to `CC(C)C[C@H]1C(=O)N2CCN(Cc3cnn(-c4ccccc4)c3)C[C@@H]2C(=O)N1C`, the z-score was -0.165. As for `Nc1nonc1-c1nc2cnccc2n1C1CC1`, the z-score was -0.585. Regarding `NC(=O)c1cc(-c2ccc(F)cc2)cc(-c2ccncc2)c1N`, the z-score was 0.289. Then `O=C(Nc1ccc(Oc2ccc3nc(NC(=O)c4ccco4)[nH]c3c2)cc1)Nc1cc(C(F)(F)F)ccc1F`, with 6.9; and `Cc1cccc(Nc2ncc(-c3ccccc3)o2)c1`, with -0.569; and `CS(=O)(=O)CCNCc1coc(-c2ccc3ncnc(Nc4ccc(OCc5ccccc5)cc4)c3c2)c1`, with -0.493.

Turning to `COc1cc2ncn(-c3cc(OCc4ccccc4Cl)c(C(N)=O)s3)c2cc1OC`, the z-score was -0.32. Then `COc1cc2ncn(-c3cc(OCCc4ccccc4)c(C(N)=O)s3)c2cc1OC`, with -0.0569; and `CN(C)CCCNC(=O)[C@@H]1C[C@H](CN2CCOCC2)CN(Cc2ccc3ccccc3c2)C1`, with -0.142.
